In PubChem BioAssay (NCI) one finds growth data, which are given here for six molecules.

Test systems include NCI-H23 lung; NCI-H522 lung; 786-0 renal; MDA-MB-231 breast; UACC-62 melanoma; LOX IMVI melanoma; CCRF-CEM leukemia; MOLT-4 leukemia; SR leukemia; OVCAR-8 ovarian; OVCAR-5 ovarian; OVCAR-4 ovarian; SK-OV-3 ovarian; IGROV1 ovarian; HS 578T breast; T-47D breast; SW-620 colon; MCF7 breast; HCT-116 colon; KM12 colon.
Common to all, as to test: NCI-60 one-dose screen, 48 h (100 = growth as untreated, 0 = no growth, -100 = all killed)
Conditions in all cases: 10 µM

Values joined by “and” are separate entries in the source; they are usually repeats but may differ in a detail not shown here. Equal values may be shown once. This is part of a sample that, as a whole, favours compounds with a hit. Of some 83,000 tested, about 20% had one in any assay.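 Each cell line was grown in a 96-well plate and treated with one concentration of compound for 48 hours. Values below 10 were considered active.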 Some structures have more than one record in an assay (separate samples or runs), and their calls can disagree. Active and inactive are the calls of the source.

Take `CC1=C2C(=C[C@@](C)(COS(C)(=O)=O)[C@@H]2O)C(=O)[C@](C)(O)C12CC2`: the growth with NCI-H23 lung was -18.5% (active); in the assay with NCI-H522 lung, -6.78% (active); in the assay on 786-0 renal, 4.19% (active); with MDA-MB-231 breast, 8.84% (active); in the assay on UACC-62 melanoma, -67.1% (active); with LOX IMVI melanoma it was -3.47% (active). In addition, the growth was 11% (inactive) in the assay on CCRF-CEM leukemia; 10.4% (inactive) with MOLT-4 leukemia; 2.86% (active) with SR leukemia; 12.5% (inactive) in the assay on OVCAR-8 ovarian; 1.82% (active) in the assay with OVCAR-5 ovarian; -0.135% (active) in the assay with OVCAR-4 ovarian. Besides, the growth is -13.9% (active) in the assay with SK-OV-3 ovarian; 8.2% (active) with IGROV1 ovarian; -9.58% (active) in the assay with HS 578T breast; -0.976% (active) with T-47D breast; 11.7% (inactive) in the assay with SW-620 colon; 3.13% (active) in the assay with MCF7 breast. The figures for the growth with HCT-116 colon and with KM12 colon were 4.67% (active) and -3.28% (active), respectively.

Regarding `CC1=C2C(=C[C@@](C)(C=O)[C@@H]2O)C(=O)[C@](C)(O)C12CC2`, the growth in the assay with NCI-H23 lung was -24% (active); in the assay on NCI-H522 lung, 12.9% (inactive); in the assay with 786-0 renal, 5.21% (active); with MDA-MB-231 breast, 14% (inactive); in the assay on UACC-62 melanoma it was -48.5% (active); in the assay on LOX IMVI melanoma it was 2.16% (active). Moreover, the growth in the assay with CCRF-CEM leukemia was 22.6% (inactive); in the assay with MOLT-4 leukemia, 16.5% (inactive); with SR leukemia, 14.5% (inactive); with OVCAR-8 ovarian it was 14.1% (inactive); with OVCAR-5 ovarian, 6.05% (active); with OVCAR-4 ovarian it was 19.3% (inactive). For the same molecule, the growth in the assay with SK-OV-3 ovarian was 11.1% (inactive); in the assay with IGROV1 ovarian, 9.24% (active); with HS 578T breast, 33.5% (inactive); in the assay on T-47D breast, 11.7% (inactive); in the assay with SW-620 colon, 10.1% (inactive); with MCF7 breast, 3.05% (active). The figures for the growth in the assay with HCT-116 colon and in the assay with KM12 colon were 6.13% (active) and 27.4% (inactive), respectively.

As for `COc1cc(C)c(-c2ccc(OC)c(=O)cc2C)c(OC)c1OC`, the growth is 22.3% (inactive) and 106% (inactive) in the assay with NCI-H23 lung; -11.4% (active) and 98.2% (inactive) in the assay on NCI-H522 lung; 37.8% (inactive) and 101% (inactive) in the assay with 786-0 renal; 18.3% (inactive) and 99.8% (inactive) in the assay with MDA-MB-231 breast; 30.8% (inactive) and 86.1% (inactive) with UACC-62 melanoma; 18% (inactive) and 106% (inactive) in the assay with LOX IMVI melanoma. Also, the growth with CCRF-CEM leukemia was 10.1% (inactive) and 96.8% (inactive); in the assay on MOLT-4 leukemia, 12.3% (inactive) and 102% (inactive); with SR leukemia, 9.85% (active) and 89.4% (inactive); in the assay on OVCAR-8 ovarian, 5.3% (active) and 100% (inactive); with OVCAR-5 ovarian it was 24.6% (inactive) and 98.9% (inactive); in the assay on OVCAR-4 ovarian, 70.9% (inactive) and 96.9% (inactive). Moreover, the growth with SK-OV-3 ovarian is 32.4% (inactive) and 102% (inactive); with IGROV1 ovarian, 27.2% (inactive) and 103% (inactive); in the assay with HS 578T breast it was 1.63% (active) and 109% (inactive); with T-47D breast it was 61% (inactive) and 137% (inactive); in the assay on SW-620 colon, 19.6% (inactive) and 104% (inactive); with MCF7 breast it was 14.8% (inactive) and 91.5% (inactive). The growth in the assay on HCT-116 colon is 11.9% (inactive) and 102% (inactive); with KM12 colon, 6.94% (active) and 109% (inactive).

`COc1cc2c(cc1OC)[C@@H]1N(CC2)C(=O)c2ccccc2[C@@]1(C)C(=O)O`: the growth with NCI-H23 lung is 102% (inactive); in the assay with NCI-H522 lung, 99.8% (inactive); in the assay with 786-0 renal it was 99.9% (inactive); in the assay with MDA-MB-231 breast, 101% (inactive); in the assay with UACC-62 melanoma, 95.8% (inactive); in the assay on LOX IMVI melanoma it was 105% (inactive). Moreover, the growth with CCRF-CEM leukemia is 105% (inactive); in the assay on MOLT-4 leukemia, 108% (inactive); in the assay on SR leukemia it was 117% (inactive); in the assay on OVCAR-8 ovarian, 104% (inactive); in the assay on OVCAR-5 ovarian, 106% (inactive); in the assay on OVCAR-4 ovarian it was 105% (inactive). For the same molecule, the growth is 113% (inactive) with SK-OV-3 ovarian; 106% (inactive) with IGROV1 ovarian; 108% (inactive) with HS 578T breast; 116% (inactive) with T-47D breast; 109% (inactive) with SW-620 colon; 97.4% (inactive) in the assay on MCF7 breast. The values for the growth with HCT-116 colon and in the assay with KM12 colon were 111% (inactive) and 113% (inactive), respectively.

Turning to `CC1=C(CN(O)C(N)=O)C2=C(C)C3(CC3)[C@](C)(O)C(=O)C2=C1`, the growth in the assay on NCI-H23 lung was 10.7% (inactive); in the assay on NCI-H522 lung, -7.03% (active); in the assay with 786-0 renal, 14.9% (inactive); in the assay with MDA-MB-231 breast, 12.4% (inactive); in the assay with UACC-62 melanoma it was 14.4% (inactive); with LOX IMVI melanoma, 56% (inactive). Further, the growth was 1.19% (active) in the assay on CCRF-CEM leukemia; 76.2% (inactive) in the assay with MOLT-4 leukemia; -4.72% (active) in the assay on SR leukemia; 6.82% (active) with OVCAR-8 ovarian; 10.3% (inactive) with OVCAR-5 ovarian; 13.7% (inactive) with OVCAR-4 ovarian. Further, the growth was 14.7% (inactive) with SK-OV-3 ovarian; 29% (inactive) in the assay on IGROV1 ovarian; 33.7% (inactive) in the assay with HS 578T breast; 6.89% (active) in the assay on T-47D breast; 8.93% (active) in the assay with SW-620 colon; 3.76% (active) in the assay with MCF7 breast. In addition, the growth in the assay with HCT-116 colon is 7.48% (active); in the assay on KM12 colon, -1.93% (active).

Turning to `C/C=C/CC(C)C(O)[C@H](NC(=O)[C@@H]1CCCN1C(=O)C(C)(C)NC(=O)CCCCCCCCC)C(=O)N[C@@](C)(CC)C(=O)N[C@@H](CCC(N)=O)C(=O)N[C@H](CCC(N)=O)C(=O)NC(C)(C)C(=O)N[C@@](C)(CC)C(=O)N[C@@H](CCC(N)=O)C(=O)N[C@H](CC(C)C)C(=O)N[C@H](CO)CC(C)C` (stereo not given in full), the growth is 105% (inactive) and -48.3% (active) with NCI-H23 lung; 101% (inactive) and -77.6% (active) in the assay on NCI-H522 lung; 108% (inactive) and -81.9% (active) with 786-0 renal; 106% (inactive) and -96.8% (active) in the assay on MDA-MB-231 breast; 96% (inactive) and -96.8% (active) in the assay on UACC-62 melanoma; 101% (inactive) and -88.2% (active) in the assay with LOX IMVI melanoma. Further, the growth is 98.9% (inactive) and -46.2% (active) in the assay with CCRF-CEM leukemia; 101% (inactive) and -14.5% (active) in the assay on MOLT-4 leukemia; 92% (inactive) and 11.3% (inactive) with SR leukemia; 99.4% (inactive) and -48.6% (active) in the assay with OVCAR-8 ovarian; 106% (inactive) and -64.3% (active) with OVCAR-5 ovarian; 106% (inactive) and 19.2% (inactive) in the assay with OVCAR-4 ovarian. Besides, the growth in the assay with SK-OV-3 ovarian is 111% (inactive) and -11.2% (active); in the assay on IGROV1 ovarian, 106% (inactive) and -23.2% (active); in the assay with HS 578T breast, 109% (inactive) and -71.9% (active); in the assay on T-47D breast, 95.9% (inactive) and -31.3% (active); in the assay on SW-620 colon, 99.1% (inactive) and 3.5% (active); in the assay with MCF7 breast, 96.1% (inactive) and -68.2% (active). For the same molecule, the growth was 102% (inactive) and 0.686% (active) in the assay with HCT-116 colon; 108% (inactive) and -60.9% (active) in the assay with KM12 colon.
